# Assay results from PubChem BioAssay AID1900 (Broad Institute, 2009).
# Out of some 3,200 compounds screened, about 2,900 (91%) were called active.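 Rule for the calls: active = fitted half-maximal effect concentration at most a set number of log units above the top dose; inactive = fitted half-maximal concentration further above the top dose.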 So high a share suggests a set chosen from earlier hits. This is one part of the list. Results with a measured potency or affinity are listed apart.
# Assay: Streptococcus pyogenes SK(-)GAS viability under kanamycin – luminescence, BacTiterGlo, confirmation, counter-screen for streptokinase expression inhibitor project, dose response (AID 1900)
# Details: 6 h; at 15 µM (top of the series)
row,SMILES,"activity change, negative = inhibition"
1,COc1ccccc1N=c1oc2cc(O)ccc2cc1C(N)=O,-48.9% (active)
2,O=C(Nc1ccccc1Sc1ccccc1)c1ccccc1F,-63% (active)
3,COc1cccc2sc(Nc3nnc(-c4ccccc4Cl)o3)nc12,-41.8% (active)
4,FC(F)Oc1ccccc1C1CC(c2ccc(Br)s2)Nc2ncnn21 (configuration not stated),-52.4% (active)
5,N#C/C(=C\c1ccc(/C=C(/C#N)c2nn(CCO)c(N)c2C#N)cc1)c1nn(CCO)c(N)c1C#N,-56% (active)
6,O=C(Nc1cccc(-c2nc3ccccc3[nH]2)c1)c1ccc(C(=O)Nc2cccc(-c3nc4ccccc4[nH]3)c2)cc1,-32.9% (active)
7,CC(C)(C)c1csc(NNC(=O)c2ccc(Br)cc2)n1,-78.7% (active)
